# Measurements published in PubChem BioAssay (Tox21).
# Where “and” joins values, the source holds several entries; their conditions need not be identical. Equal entries are not always repeated. Inconclusive results are not listed. The source holds several records for some structures; these can differ, active in one and inactive in another. Calls of active or inactive are those of the source. The call rests on the fitted dose curve; in most records, active means well fitted cell-killing curve with a large enough effect in the repeat runs; inconclusive means weak or mixed curves, or effect the other way; inactive means no such curve, though single readings can be large or run the other way.
# Test: qHTS assay to identify small molecule antagonists of the thyroid receptor (TR) signaling pathway - cell viability counter screen (AID 743064); further: nearly all actives have a fitted effect of over 50% in size
# Details: GH3.TRE-Luc viability, CellTiter-Fluor, 24 h; series mostly up to 70.3 µM; activity change, negative = cytotoxic: at the top concentration
# Source text: National Center for Advancing Translational Sciences [NCATS]
# NIH Chemical Genomics Center [NCGC]
# U.S. Environmental Protection Agency [EPA]
# National Institutes of Environmental Health Sciences [NIEHS]
# National Toxicology Program [NTP]
# U.S. Food and Drug Administration [FDA]
# Thyroid receptor (TR), a nuclear hormone receptor, plays an important role in development, proliferation, differentiation, metabolism, brain function, and cardiovascular system. […] To profile the Tox21 10K compound library in TR signaling, a cell-based GH3-TRE-Luc assay (GH3.TRE-Luc cell line, developed by the laboratory of Dr. Albertinka J. Murk, Wageningen University) was used to measure the inhibition of TR. GH3 (rat pituitary tumor) cells stably expressing a TR activity sensor consisting of two TR response elements and a luciferase reporter gene. The cytotoxicity of the Tox21 compound library against the GH3.TRE-Luc cell line was tested in parallel by measuring the cell viability using CellTiter-Fluor assay (Promega, Madison, WI) in the same wells.
# Tox21 Assay Protocol Summary:
# GH3.TRE-Luc cells were dispensed at 1500 cells/4 uL/well into 1536-well white solid bottom plates using a Multidrop Combi dispenser (Thermo Fisher Scientific Inc., Waltham, MA). After the assay plates were incubated at 37 C for 4 hours, 23 nL of library compound or DMSO controls was transferred to the assay plates by a pintool station (Kalypsys, San Diego, CA), followed by addition of 1 ul of T3 (1 nM, final concentration in the wells) to stimulate TR transactivation. The assay plates were incubated at 37 C for 23.5 h, and then 1 uL of CellTiter-Fluor reagent (Promega, Madision, WI) of measuring cytotoxicity was added to each well using a Bioraptr Flying Reagent Dispenser (FRD) workstation (Beckman Coulter, Indianapolis, IN, USA). The plates were incubated at 37C and 5% CO2 for additional 30 min, and fluorescence intensity was measured by a ViewLux plate reader (PerkinElmer, Shelton, CT).
# On the % scale 0 is the no-effect control and ±100 the full control effect; potency means the concentration at half of the fitted maximal effect.
SMILES,"activity change, negative = cytotoxic",Potency
CCNC(C)Cc1cccc(C(F)(F)F)c1 (stereo not given),1.88% (inactive),
CN1CC[C@@]23CCCC[C@@H]2[C@@H]1Cc1ccc(O)cc13,-17.8% (inactive),
CO/C=C(/C(=O)OC)c1ccccc1Oc1cc(Oc2ccccc2C#N)ncn1,,33.6 µM (active)
CC(C)C[C@H]1C(=O)N2CCC[C@H]2[C@]2(O)O[C@](NC(=O)[C@@H]3C[C@@H]4c5cccc6[nH]cc(c56)C[C@H]4N(C)C3)(C(C)C)C(=O)N12,,29.8 µM (active)
C/C(=C\c1csc(C)n1)[C@@H]1C[C@@H]2O[C@]2(C)CCC[C@H](C)[C@H](O)[C@@H](C)C(=O)C(C)(C)[C@@H](O)CC(=O)O1,,0.0038 µM (active)
CCCC(C)C1(CC)C(=O)NC(=O)NC1=O (stereo not given),21.3% (inactive),
CC(C)C[C@H](CN)CC(=O)O,18.3% (inactive),
COc1ccc2c(c1)C13CCCC[C@@H]1C(C2)N(C)CC3 (stereo not given in full),-29.3% (inactive),
O=C(CCl)c1ccc(Oc2ccc(C(=O)CCl)cc2)cc1,-19.7% (inactive),
CCCC(C)(COC(N)=O)COC(=O)NC1CC1 (stereo not given),-0.782% (inactive),
CCN(CC)/[N+]([O-])=N/O,-23.9% (inactive),
NC(=O)CN1CC(O)CC1=O (stereo not given),24.6% (inactive),
C[C@H]1CC[C@]2(NC1)O[C@H]1C[C@H]3[C@@H]4CC[C@H]5C[C@@H](O[C@@H]6O[C@H](CO)[C@H](O[C@@H]7O[C@H](CO)[C@@H](O)[C@H](O[C@@H]8OC[C@@H](O)[C@H](O)[C@H]8O)[C@H]7O[C@@H]7O[C@H](CO)[C@@H](O)[C@H](O)[C@H]7O)[C@H](O)[C@H]6O)CC[C@]5(C)[C@H]4CC[C@]3(C)[C@H]1[C@@H]2C,,2.37 µM (active)
CCC(N)Cc1c[nH]c2ccccc12 (stereo not given),5.97% (inactive),
N#CC1(N2CCCCC2)CCCCC1,13% (inactive),
C[C@]12CCC(=O)C[C@@H]1CC[C@@H]1[C@@H]2CC[C@@]2(C)[C@H]1CC[C@]2(C)O,6.63% (inactive),
S=C(S)N1CCNCC1,28.5% (inactive),
Cc1ccc(N(SC(F)(Cl)Cl)S(=O)(=O)N(C)C)cc1,,2.73 µM (active)
O=S(=O)(O)c1cc(O)ccc1O,,inactive
CN[C@H]1C[C@@H](N)[C@H](O)[C@@H](O[C@@H]2O[C@H](CO)[C@H](O)[C@@H]3OC4(O[C@H]23)O[C@H](C(N)CO)[C@H](O)[C@H](O)[C@H]4O)[C@@H]1O (stereo not given in full),-20.8% (inactive),

SMILES,"activity change, negative = cytotoxic",Potency
O=P(O)(O)C(Cl)(Cl)P(=O)(O)O,-19.5% (inactive),
C[C@@H](Cc1ccccc1)N(C)C,14.3% (inactive),
C[C@@H]1[C@@H]2Cc3ccc(O)cc3[C@@]1(C)CCN2CC1CC1,-16.6% (inactive),
CCN(CC)CCO[C@H]1CC[C@@]2(C)C(=CC[C@@H]3[C@@H]2CC[C@]2(C)C(=O)CC[C@@H]32)C1,-18.4% (inactive),
C=C[C@H]1CN2CC[C@H]1C[C@@H]2[C@@H](O)c1ccnc2ccccc12,9.32% (inactive),
CC(C)[C@@]1(NC(=O)[C@@H]2C[C@@H]3c4cccc5[nH]cc(c45)C[C@H]3N(C)C2)O[C@@]2(O)[C@@H]3CCCN3C(=O)[C@H](Cc3ccccc3)N2C1=O,,23.7 µM (active) and 21.1 µM (active)
COC(=O)[C@H]1[C@@H](OC(=O)c2ccccc2)C[C@@H]2CC[C@H]1N2C,-17.4% (inactive),
Cc1ccccc1-n1c(C)nc2ccccc2c1=O,,inactive and 24.1 µM (active)
CN1CCCC(=C(c2cccs2)c2cccs2)C1,-26% (inactive),
CC(=O)O[C@H]1C[C@H](O[C@H]2[C@@H](O)C[C@H](O[C@H]3[C@@H](O)C[C@H](O[C@H]4CC[C@@]5(C)[C@H](CC[C@@H]6[C@@H]5C[C@@H](O)[C@]5(C)[C@@H](C7=CC(=O)OC7)CC[C@]65O)C4)O[C@@H]3C)O[C@@H]2C)O[C@H](C)[C@H]1O[C@@H]1O[C@H](CO)[C@@H](O)[C@H](O)[C@H]1O,2.49% (inactive),
CCCN1CCC[C@H](c2cccc(O)c2)C1,2.5% (inactive),
COC([CH2][Hg])CNC(=O)c1ccccc1OCC(=O)O (stereo not given),0.265% (inactive),
O=C(O)/C=C/C(=O)O,,inactive
CC(C)CCC(=O)O[C@H]1CC[C@H]2[C@@H]3CCC4=CC(=O)CC[C@]4(C)[C@H]3CC[C@]12C,,33.5 µM (active)
OC[C@@H](O)[C@H]1O[C@@H]2O[C@@H](C(Cl)(Cl)Cl)O[C@@H]2[C@H]1O,23.8% (inactive),
CO[C@H]1[C@@H](O)C[C@H](O[C@H]2[C@@H](O)C[C@H](O[C@H]3[C@@H](O)C[C@H](O[C@H]4CC[C@@]5(C)[C@H](CC[C@@H]6[C@@H]5C[C@@H](O)[C@]5(C)[C@@H](C7=CC(=O)OC7)CC[C@]65O)C4)O[C@@H]3C)O[C@@H]2C)O[C@@H]1C,8.26% (inactive),
C[C@@H]1[C@@H]2Cc3ccc(O)cc3[C@@]1(C)CCN2CCc1ccccc1,,60.4 µM (active)
CC[N+](C)(CC)CCOC(=O)C(O)(c1ccccc1)c1ccccc1,8.3% (inactive),
F/C(COc1ccc2c(c1)[nH]c1ccccc12)=C1/CN2CCC1CC2,,7.5 µM (active)
CC(=O)O[C@H]1C[C@H](O[C@H]2[C@@H](O)C[C@H](O[C@H]3[C@@H](O)C[C@H](OC4CC[C@@]5(C)[C@H](CC[C@@H]6[C@@H]5CC[C@]5(C)[C@@H](C7=CC(=O)OC7)CC[C@]65O)C4)O[C@@H]3C)O[C@@H]2C)O[C@H](C)[C@H]1O[C@@H]1O[C@H](CO)[C@@H](O)[C@H](O)[C@H]1O (stereo not given in full),17.7% (inactive),
